From PubChem BioAssay (NCI)
Where “and” joins values, the source holds several entries; their conditions need not be identical. Equal values may be shown once. This is part of a sample that, as a whole, favours compounds with a hit. Of some 79,000 tested, about 15% had one in any assay. Cut-off read from the data, not from the text of the source: active = growth inhibition above about 70%; inactive = the rest.

What was measured:
[1] = NCI Yeast Anticancer Drug Screen. Data for the rad50 strain (AID 155);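 note: 0% = growth of vehicle-only cultures of the same strain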; conditions: S. cerevisiae rad50 strain growth inhibition, active compounds read high; at 50.0 µM unless noted
Method in brief: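 Growth of the mutant yeast was measured after compound exposure and referenced to vehicle-treated cultures.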

[2] = NCI Yeast Anticancer Drug Screen. Data for the mec2-1 strain (AID 157); conditions: S. cerevisiae mec2-1 strain, active compounds read high; at 50.0 µM unless noted
Method in brief: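 Test agents were screened against the mec2-1 yeast strain, with defined DNA repair or cell cycle alteration. Growth was scored as inhibition against vehicle-only controls.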

[3] = NCI Yeast Anticancer Drug Screen. Data for the sgs1 mgt1 strain (AID 161);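 note: 0% = growth of cultures given vehicle only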; conditions: S. cerevisiae sgs1 mgt1 strain, active compounds read high; at 50.0 µM unless noted
Method in brief: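 Inhibition of yeast growth, normalised to vehicle-treated controls, is reported for a strain bearing genetic alterations in DNA damage repair.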

[4] = NCI Yeast Anticancer Drug Screen. Data for the cln2 rad14 strain (AID 165);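 note: 0% = growth equal to vehicle treated cultures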; conditions: S. cerevisiae cln2 rad14 strain, active compounds read high; at 50.0 µM unless noted
Method in brief: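 Growth of compound-exposed yeast (cln2 rad14 genotype) measured and expressed as inhibition relative to vehicle.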

[5] = NCI Yeast Anticancer Drug Screen. Data for the bub3 strain (AID 167); conditions: S. cerevisiae bub3 mutant strain, active compounds read high; at 50.0 µM unless noted
Method in brief: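 Whole-cell yeast assay. The mutant strain was incubated with compounds, and growth inhibition was determined by comparison with vehicle-treated cells.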

[6] = NCI Yeast Anticancer Drug Screen. Data for the mlh1 rad18 strain (AID 175); conditions: S. cerevisiae mlh1 rad18 strain growth inhibition, active compounds read high; at 50.0 µM unless noted
Method in brief: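 In this whole-cell yeast screen, a strain with altered DNA damage repair is challenged with compound, and its growth is measured against matched vehicle-treated controls.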

Measured: growth inhibition

CCOC(=O)c1ccc(N=C2S/C(=C\C(=S)Nc3ccccc3)N(c3ccccc3)C2=Nc2ccc(C(=O)OCC)cc2)cc1
inactive: [1] 14.3% | [2] 4.85% | [3] 12.4% | [4] 13.6% | [5] 19.2% | [6] 12.4%

CC(C)COC(c1ccccc1)c1ccccc1
inactive: [1] -9.5% | [2] -9.75% | [3] 5.15% | [4] 18.8% | [5] -12.8% | [6] -4.75%

OCC(O)COc1ccc(Cl)cc1 (stereo not given)
inactive: [1] -5% | [2] -12.8% | [3] -1.25% | [4] 2.05% | [5] 6.4% | [6] 9%

O=c1[nH][nH]c2ccccc12
inactive: [1] 23.1% | [2] -11.3% | [3] 13.1% | [4] 13.9% | [5] 8.9% | [6] 12.2%

CSC(=N)N
inactive: [1] -8.55% and -15.6% | [2] -18.2% and -17.4% | [3] -52.2% | [4] -46% | [5] 1.45% | [6] -2.95% and -29.8%

CC1(C)N=C(C(N)=O)c2ncn(Cc3ccccc3)c2N1
inactive: [1] -29% | [2] -32.6% | [3] -23.6% | [4] 18.4% | [5] -8.1% | [6] -6.9%

Nc1nc(N)c(N=O)c(Nc2ccccc2)n1
inactive: [1] 7.75% | [2] 6.9% | [3] -8.35% | [4] 0.45% | [5] 41.6% | [6] 43.4%

O=C(NC1c2ccccc2Oc2ccccc21)OCCI
inactive: [1] 36.1% | [2] 6.05% | [3] 37.6% | [4] 13.3% | [5] -14% | [6] 19.8%

Nc1c(N2CCOCC2)c(=O)nc2[nH]/c(=C\c3ccccc3)c(=O)n12
inactive: [1] 8.5% | [2] -20.7% | [3] 4.75% | [4] 22% | [5] 8% | [6] -46.8%

O=c1[nH]cnc2c1ncn2C1CCCO1 (stereo not given)
inactive: [1] -14.2% | [2] -3.3% | [3] -2.9% | [4] -24.1% | [5] 17.4% | [6] 0.9%

Cn1c(=O)c(C(=O)Nc2nc(C34CC5CC(CC(C5)C3)C4)cs2)c(O)c2ccccc21
inactive: [1] -27.8% | [2] -28.6% | [3] -5.7% | [4] 11.1% | [5] -10% | [6] -30.6%

Fc1ccccc1-c1nn2c(C34CC5CC(CC(C5)C3)C4)nnc2s1
inactive: [1] 6.45% | [2] -33.1% | [3] -29.6% | [4] -14.5% | [5] -11.8% | [6] -52%

COC(=O)C1(C)CCCC2(C)C1CCC1(O)C(O)C(C(C)C)=CCC21 (stereo not given)
inactive: [1] 4.3% | [2] -2.35% | [3] 2.55% | [4] -2.25% | [5] -1.95% | [6] 20.2%

CC(C)CNC(=O)c1ccccc1Cl
inactive: [1] -22.9% | [2] 20.1% | [3] -5.4% | [4] -32.4% | [5] 2.55% | [6] -11.1%

CC[N+](CC)(CC)CCOc1nc(OCC[N+](CC)(CC)CC)nc(OCC[N+](CC)(CC)CC)n1
inactive: [1] 11.8% | [2] 11% | [3] 10.3% | [4] 9.1% | [5] 17.1% | [6] 35%

CCNc1cc(Cl)c(C(=O)O)cc1[N+](=O)[O-]
inactive: [1] -8.8% | [2] 20.9% | [3] 15.3% | [4] -22.7% | [5] -8.75% | [6] -8.65%

CC(=O)COC(=O)c1ccccc1
inactive: [1] 32.1% | [2] 3.5% | [3] 28.7% | [4] 0% | [5] 10.2% | [6] 26.2%

CC(=O)Oc1ccc(N2CC=C(c3ccccc3)CC2)cc1
inactive: [1] -6.7% | [2] -13.5% | [3] -9.75% | [4] -8.35% | [5] -9.45% | [6] -4.45%

Cc1c2n(c(=O)[nH]c1=O)C1OC(CO)C(O2)C1N=[N+]=[N-] (stereo not given)
inactive: [1] -11.1% | [2] -17.6% | [3] -27.2% | [4] -7.55% | [5] -9.65% | [6] -34.6%

CN(C)CCCC(=O)O
inactive: [1] -13.3% | [2] -45.4% | [3] -14.1% | [4] 2.8% | [5] -31.9% | [6] -0.35%
